These results are taken from PubChem BioAssay (NCI).

Compounds without any hit were thinned out: in the full panel of roughly 83,000, 20% have a hit.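 Single-dose data. Exposure time 48 hours. Values below 10 considered active.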 The source made the active and inactive calls.

For this test, the system named is HCC-2998 colon. The test can be described thus: NCI-60 one-dose screen, 48 h (100 = growth as untreated, 0 = no growth, -100 = all killed). The following applies: 10 µM unless noted.
In the case of `c1ccc(-c2cn3c(-c4c[nH]c5ccccc45)csc3n2)cc1`, the growth was 71.3% (inactive).
The value for `O=C(/C=C/c1ccccc1Cl)Nc1ncc(Cc2cc(Cl)ccc2Cl)s1` was 57.8% (inactive); that for `O=C(CCCCCCNC(=O)c1csc(Br)n1)NO` was 63% (inactive).
In the case of `CCOC(=O)c1cnc2c(-c3ccc(Cl)c(Cl)c3)cnn2c1`, the growth is 85% (inactive).
The value for `Cc1csc(/N=C(N)/N=C(\N)c2cccc(Br)c2)n1` was 97% (inactive); that for `CN1CCN(c2ccc(Nc3nc(NCCNC(=O)c4ccccc4)c4sccc4n3)cc2)CC1` was 84% (inactive).
The value for `C#Cc1cc(OC)c(C(=O)Nc2ccc(F)cc2C(=O)Nc2cccc(S(=O)(=O)C(F)(F)F)c2)cn1` was 47.8% (inactive); that for `CCCN1C=C/C(=C\C(=O)n2ccc3ccccc32)c2ccccc21` was 104% (inactive).
With `CNC(=O)c1cc(-n2ccc3cc(NC(=O)Nc4ccc(N5CCN(C)CC5)c(C(F)(F)F)c4)ccc32)ccn1` the figure was 92.3% (inactive).
As for `Fc1cc(F)cc(NNC(=S)c2ccccc2)c1`, the growth was 87% (inactive).
With `CCCCCCCCCCCC(=O)NC(C)(C)C(=O)N1CCCC1C(=O)NC(C)(C)C(=O)NC(C)(C)C(=O)N1CCCC1C(=O)NC(C)(C)C(=O)NC(C)(C)C(=O)N1CCCC1C(=O)NC(C)C(=O)NCCC(=O)NC(C)C(=O)NC(C)(C)C(=O)NC(C)(C)C(=O)NC(C)(C)C(=O)NCCC(=O)NC(C)(C)C(=O)NC(C)(C)C(=O)NC(C)(C)C(=O)NC(C)C(=O)NCCC(=O)O` (configuration not stated) the figure was -92.4% (active); with `CC[C@]12C=CCN3CC[C@@]4(c5ccc(OC)cc5N(C)[C@H]4[C@@](O)(C(=O)OC)[C@@H]1OC(=O)CCN1CCc4ccccc4C1)[C@@H]32`, 69.5% (inactive).
